Measurements taken from PubChem BioAssay (Tox21).
Several values for one entry are separate records, joined by “and”; a condition that tells them apart may be missing. Identical values can stand only once. Unmarked numbers belong to inactive results. Results filed as inconclusive are left out. Entries that show only a call come without a potency. Activity calls are given as the source filed them. Unless noted, calls come from the whole dose curve; as a rule, active = well fitted curve in the direction sought with a large enough effect in the repeat runs; inconclusive = weak or mixed curves; inactive = no such curve, though single readings can be large; an effect the other way counts as inactive or inconclusive.

What was measured:
[1] = qHTS assay to identify small molecule agonists of the estrogen receptor alpha (ER-alpha) signaling pathway in the presence of an antagonist - cell viability counter screen (AID 1259386);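 note: series mostly up to about 92 µM; cells exposed to compounds for 22 h at 37 °C before the viability read; nearly all actives have a fitted effect of over 30% in size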
Method in brief: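 VM7Luc4E2 cells (endogenous full-length ER-alpha, 4×ERE-luciferase) were held 5 days in phenol red-free medium with 10% charcoal-stripped FBS, plated, then given 10.0nM ICI-182,780 and compounds at 15 concentrations for 22hr at 37C; viability read by CellTiter-Fluor fluorescence.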

[2] = biological target: Progesterone receptor (Homo sapiens) (UniProt P06401); assay: qHTS assay to identify small molecule agonists of the progesterone receptor (PR) signaling pathway (AID 1346784; calls by dose curve; note: nearly all actives have a fitted effect of over 30% in size)
Method in brief: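 PR-UAS-bla HEK 293T cells (beta-lactamase reporter under UAS) in 2% charcoal-stripped FBS, dosed with 23 nL compound after 6 hr, incubated 16hr at 37C. LiveBLAzer B/G FRET substrate added, fluorescence read after 2 hours.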

[3] = qHTS assay to identify small molecule antagonists of the progesterone receptor (PR) signaling pathway - cell viability counter screen (AID 1346798); note: series mostly up to about 92 µM; nearly all actives have a fitted effect of over 50% in size
Method in brief: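 PR-UAS-bla HEK293T cells, 3,000/well in 2% charcoal-stripped FBS medium, dosed with compounds plus R5020 agonist and incubated 16 h at 37C. Viability then measured in the same wells by CellTiter-Glo luminescence after 30 min at RT.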

[4] = qHTS assay to identify small molecule agonists of the progesterone receptor (PR) signaling pathway - cell viability counter screen (AID 1346799; calls by dose curve; note: nearly all actives have a fitted effect of over 45% in size)
Method in brief: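 Counter screen in the PR-UAS-bla HEK293T wells (2% charcoal-stripped FBS, 16 h compound exposure at 37 C) after the bla read. CellTiter-Glo added, 30 min at room temperature, luminescence read as cell viability.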

[5] = qHTS assay to identify small molecule antagonists of the TGF-beta/Smad signaling pathway - cell viability counter screen (AID 1346824); note: nearly all actives have a fitted effect of over 50% in size
Method in brief: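 Cytotoxicity counter-screen run in the same wells as the beta-lactamase Smad reporter read: CellTiter-Glo luminescence after 30 min at room temperature. HEK 293T SBE-bla cells had 5 hr compound exposure at 37 C with TGF-beta1 (0.25 ng/mL stock).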

[6] = qHTS assay to identify small molecule agonists of the TGF-beta/Smad signaling pathway - cell viability counter screen (AID 1346829); note: top concentration of the series differs between compounds; nearly all actives have a fitted effect of over 45% in size
Method in brief: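 In parallel with the Smad reporter read, viability of HEK 293T cells stably carrying SBE-bla is quantified by ATP luminescence following 5 hr compound treatment.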

[7] = qHTS assay to identify small molecule agonists of the TGF-beta/Smad signaling pathway (AID 1346859; active = well fitted activation curve with a large enough effect in the signal ratio in the repeat runs, not every such curve was filed as active; the % refers to the signal ratio; note: series mostly up to about 77 µM)
Method in brief: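 SBE-bla HEK293T cells plated overnight, then compound exposure for 5 h at 37 C. Beta-lactamase reporter read with LiveBLAzer B/G FRET substrate after 2 h at room temperature, fluorescence at 405 nm excitation, 460/530 nm emission.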

[8] = biological target: Thyrotropin-releasing hormone receptor (Homo sapiens) (UniProt P34981); assay: qHTS assay to identify small molecule antagonists of the thyrotropin-releasing hormone receptor (TRHR) signaling pathway (AID 1346877; active = well fitted inhibition curve with a large enough effect in the repeat runs, not every such curve was filed as active; note: series mostly up to about 51 µM)
Method in brief: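 TRHR-expressing HEK293 cells were seeded, cultured 18 h at 37 °C, then loaded with calcium dye for 2 h. Compounds were pre-incubated 5 min at room temperature before 1 nM TRH (final) was added, and kinetic fluorescence was recorded for 3 min.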

[9] = biological target: Thyrotropin-releasing hormone receptor (Homo sapiens) (UniProt P34981); assay: qHTS assay to identify small molecule agonists of the thyrotropin-releasing hormone receptor (TRHR) signaling pathway (AID 1346891; calls by dose curve; note: series mostly up to about 58 µM)
Method in brief: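 HEK293 cells expressing TRHR plated 18 h at 37 C/5% CO2, calcium dye-loaded 2 h at 37 C, then compound added (agonist mode); kinetic calcium fluorescence read 3 min at 1 s intervals; 15 concentrations in triplicate.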

[10] = Human pregnane X receptor (PXR) small molecule agonists, qHTS cell viability counter screen (AID 1346977); note: nearly all actives have a fitted effect of over 50% in size; note: potency is the fitted concentration of half-maximal effect
Method in brief: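 PXR-Luc HepG2 cells (2,000/well, 5% charcoal-stripped FBS) preincubated 5 hr, then exposed to compounds 24 hr at 37 C. Viability read in the same wells by CellTiter-Fluor fluorescence, reagent added at 23 hr, 1 hr incubation.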

[11] = Caspase-3/7 induction in HepG2 cells by small molecules, qHTS assay (AID 1346978); note: nearly all actives have a fitted effect of over 15% in size
Method in brief: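 Caspase-3/7 induction was measured by Caspase-Glo 3/7 luminescence (30 min, room temperature) after a 17 hr compound exposure of wild-type HepG2 cells seeded at 2,000 per well and pre-incubated 5 hr.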

[12] = Caspase-3/7 induction in CHO-K1 cells by small molecules, qHTS cell viability counter screen (AID 1346979); note: nearly all actives have a fitted effect of over 35% in size; note: potency is the fitted concentration of half-maximal effect
Method in brief: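 Wild-type CHO-K1 cells (1,500/well) treated with compound after 5 h plating; after 16 h at 37C, viability read as CellTiter-Fluor fluorescence following 1 h reagent incubation, in the same wells as the caspase read.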

[13] = Caspase-3/7 induction in CHO-K1 cells by small molecules, qHTS assay (AID 1346980); note: nearly all actives have a fitted effect of over 15% in size
Method in brief: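 Luminescent Caspase-Glo 3/7 read (30min, room temperature) quantified apoptosis induction. Cells were wild-type CHO-K1, treated with compound for 17hr at 37 C and 5% CO2.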

[14] = Caspase-3/7 induction in HepG2 cells by small molecules, qHTS cell viability counter screen (AID 1346981); note: nearly all actives have a fitted effect of over 30% in size; note: potency is the fitted concentration of half-maximal effect
Method in brief: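 Wild-type HepG2 cells (2,000/well) were allowed to settle for 5 hr at 37 C, 5% CO2, then dosed with compounds in DMSO by pin transfer. After 16 hr at 37 C, CellTiter-Fluor was added and fluorescence read 1 hr later.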

[15] = biological target: Nuclear receptor subfamily 1 group I member 2 (Homo sapiens) (UniProt O75469); assay: Human pregnane X receptor (PXR) small molecule agonists, qHTS assay (AID 1346982); note: nearly all actives have a fitted effect of over 35% in size; note: potency is the fitted concentration of half-maximal effect
Method in brief: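 PXR-Luc HepG2 cells (CYP3A4 promoter-driven luciferase) were seeded in medium with 5% charcoal-stripped FBS, left 5 hr at 37 C, then exposed to compounds in DMSO for 24 hr. Luminescence was read after ONE-Glo addition.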

[16] = biological target: Acetylcholinesterase (Homo sapiens) (UniProt P22303); assay: Acetylcholinesterase (AChE) small molecule antagonists: colormetric cell-based qHTS assay (AID 1347395; calls by dose curve; note: nearly all actives have a fitted effect of over 30% in size)
Method in brief: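 SH-SY5Y cells attached overnight, exposed to compound 30 min at 37 C, then given DTNB/acetylthiocholine; after 90 min at 37 C, colorimetric thiocholine read gives cellular AChE activity.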

[17] = biological target: Progesterone receptor (Homo sapiens) (UniProt P06401); assay: qHTS assay to identify small molecule antagonists of the progesterone receptor (PR) signaling pathway (AID 1346795; active = well fitted inhibition curve with a large enough effect in the signal ratio in the repeat runs, not every such curve was filed as active; the % refers to the signal ratio)
Method in brief: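 PR-UAS-bla HEK293T cells with beta-lactamase reporter under UAS control, in 2% charcoal-stripped FBS, treated with compounds plus 1 nM promegestone (R5020, final) for 16 hr at 37C. Read-out: FRET beta-lactamase substrate fluorescence after 2 hr at room temperature.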

[18] = biological target: Nuclear receptor subfamily 1 group I member 2 (Rattus norvegicus) (UniProt Q9R1A7); assay: Rat pregnane X receptor (rPXR) activation by small molecules, qHTS assay (AID 1346983); settings: rPXR luciferase reporter cells, One-Glo luminescence, 24 h; stronger effect = higher value; note: nearly all actives have a fitted effect of over 20% in size
Method in brief: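 Luminescent readout (One-Glo luciferase, 30 min room temperature) followed 24 hr compound treatment at 37 C of rPXR cells plated 2,000 per well and preincubated 5hr; qHTS format with compounds delivered in DMSO.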

[19] = biological target: Nuclear receptor subfamily 1 group I member 2 (Homo sapiens) (UniProt O75469); assay: CYP3A4 induction through human pregnane X receptor (PXR) by small molecules, qHTS assay (AID 1346984); note: nearly all actives have a fitted effect of over 40% in size
Method in brief: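 DPX-2 cells (HepG2 co-transfected with PXR and CYP3A4 promoter-luciferase) treated with compounds 24 h at 37C; luciferin-IPA CYP3A4 substrate 3uM final added for 3 h, then One-Glo; luminescence read. qHTS format.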

[20] = biological target: Nuclear receptor subfamily 1 group I member 2 (Homo sapiens) (UniProt O75469); assay: Human pregnane X receptor (PXR) activation by small molecules, qHTS assay (AID 1346985); note: nearly all actives have a fitted effect of over 40% in size; note: potency is the fitted concentration of half-maximal effect
Method in brief: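 DPX-2 cells (HepG2 co-transfected with a PXR response element and a CYP3A4-promoter luciferase construct) were seeded at 2,000 per well, rested 5 hr at 37C, then exposed to DMSO-dissolved compounds for 24 hr. Activation was read as luciferase luminescence.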

Nuclear receptor subfamily 1 group I member 2 (Rattus norvegicus), sequence (Q9R1A7 whole entry, looked up): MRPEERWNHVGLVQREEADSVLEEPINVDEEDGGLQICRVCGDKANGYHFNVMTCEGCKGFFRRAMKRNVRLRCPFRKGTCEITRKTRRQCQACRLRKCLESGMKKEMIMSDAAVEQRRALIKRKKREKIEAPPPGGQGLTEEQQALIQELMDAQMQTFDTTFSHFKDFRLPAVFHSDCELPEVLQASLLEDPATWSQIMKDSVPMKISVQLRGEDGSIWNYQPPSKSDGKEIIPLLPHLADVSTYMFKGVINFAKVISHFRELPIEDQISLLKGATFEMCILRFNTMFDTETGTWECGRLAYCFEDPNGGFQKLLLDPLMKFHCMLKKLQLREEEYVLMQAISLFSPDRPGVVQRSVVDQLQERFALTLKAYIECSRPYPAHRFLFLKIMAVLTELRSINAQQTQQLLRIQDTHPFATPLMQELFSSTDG
Nuclear receptor subfamily 1 group I member 2 (Homo sapiens), sequence (O75469 whole entry, looked up): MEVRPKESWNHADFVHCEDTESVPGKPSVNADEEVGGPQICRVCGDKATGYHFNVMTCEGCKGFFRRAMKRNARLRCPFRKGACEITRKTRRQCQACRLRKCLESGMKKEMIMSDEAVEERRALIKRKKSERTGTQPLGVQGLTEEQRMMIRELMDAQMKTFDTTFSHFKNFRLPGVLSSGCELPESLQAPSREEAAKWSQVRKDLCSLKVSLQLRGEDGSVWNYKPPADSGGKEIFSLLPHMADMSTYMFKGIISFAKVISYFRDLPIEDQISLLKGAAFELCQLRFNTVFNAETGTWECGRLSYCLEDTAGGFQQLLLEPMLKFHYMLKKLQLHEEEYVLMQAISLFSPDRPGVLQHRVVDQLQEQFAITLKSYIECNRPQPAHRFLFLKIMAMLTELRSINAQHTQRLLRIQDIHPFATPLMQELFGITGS
Progesterone receptor (Homo sapiens), sequence (P06401 whole entry, looked up): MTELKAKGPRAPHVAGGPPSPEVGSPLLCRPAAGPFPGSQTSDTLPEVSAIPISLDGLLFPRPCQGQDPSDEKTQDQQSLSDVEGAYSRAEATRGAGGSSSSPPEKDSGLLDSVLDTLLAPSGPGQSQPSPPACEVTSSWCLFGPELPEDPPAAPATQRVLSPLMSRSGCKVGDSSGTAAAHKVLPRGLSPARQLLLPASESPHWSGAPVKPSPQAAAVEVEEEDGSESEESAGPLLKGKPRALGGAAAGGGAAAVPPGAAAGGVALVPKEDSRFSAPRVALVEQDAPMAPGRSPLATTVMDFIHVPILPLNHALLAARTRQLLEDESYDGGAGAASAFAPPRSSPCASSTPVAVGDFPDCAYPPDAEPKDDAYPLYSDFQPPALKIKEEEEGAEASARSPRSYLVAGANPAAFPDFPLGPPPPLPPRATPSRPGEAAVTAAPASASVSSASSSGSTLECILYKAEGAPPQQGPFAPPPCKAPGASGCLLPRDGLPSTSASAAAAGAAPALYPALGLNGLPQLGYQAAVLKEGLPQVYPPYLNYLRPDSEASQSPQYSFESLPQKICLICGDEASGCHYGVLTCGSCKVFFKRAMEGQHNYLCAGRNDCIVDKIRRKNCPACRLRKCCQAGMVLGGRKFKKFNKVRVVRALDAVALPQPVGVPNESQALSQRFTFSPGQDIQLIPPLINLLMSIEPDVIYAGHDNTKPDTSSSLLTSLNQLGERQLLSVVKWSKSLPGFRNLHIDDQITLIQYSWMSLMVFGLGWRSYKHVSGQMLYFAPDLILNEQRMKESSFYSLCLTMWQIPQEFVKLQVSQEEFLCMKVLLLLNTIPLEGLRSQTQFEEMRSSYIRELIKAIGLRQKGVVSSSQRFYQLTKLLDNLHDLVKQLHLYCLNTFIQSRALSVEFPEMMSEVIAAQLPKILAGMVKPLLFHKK
Thyrotropin-releasing hormone receptor (Homo sapiens), sequence (P34981 whole entry, looked up): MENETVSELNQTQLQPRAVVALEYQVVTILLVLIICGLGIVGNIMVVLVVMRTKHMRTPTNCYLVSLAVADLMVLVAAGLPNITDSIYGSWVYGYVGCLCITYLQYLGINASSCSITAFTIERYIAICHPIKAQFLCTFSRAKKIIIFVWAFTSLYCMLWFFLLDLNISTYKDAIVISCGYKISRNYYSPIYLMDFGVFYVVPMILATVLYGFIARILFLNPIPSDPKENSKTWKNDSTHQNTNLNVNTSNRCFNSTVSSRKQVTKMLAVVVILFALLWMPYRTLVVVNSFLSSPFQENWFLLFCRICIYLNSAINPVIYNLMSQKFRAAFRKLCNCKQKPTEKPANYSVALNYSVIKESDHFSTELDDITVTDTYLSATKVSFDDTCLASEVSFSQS
Acetylcholinesterase (Homo sapiens), sequence (P22303 whole entry, looked up): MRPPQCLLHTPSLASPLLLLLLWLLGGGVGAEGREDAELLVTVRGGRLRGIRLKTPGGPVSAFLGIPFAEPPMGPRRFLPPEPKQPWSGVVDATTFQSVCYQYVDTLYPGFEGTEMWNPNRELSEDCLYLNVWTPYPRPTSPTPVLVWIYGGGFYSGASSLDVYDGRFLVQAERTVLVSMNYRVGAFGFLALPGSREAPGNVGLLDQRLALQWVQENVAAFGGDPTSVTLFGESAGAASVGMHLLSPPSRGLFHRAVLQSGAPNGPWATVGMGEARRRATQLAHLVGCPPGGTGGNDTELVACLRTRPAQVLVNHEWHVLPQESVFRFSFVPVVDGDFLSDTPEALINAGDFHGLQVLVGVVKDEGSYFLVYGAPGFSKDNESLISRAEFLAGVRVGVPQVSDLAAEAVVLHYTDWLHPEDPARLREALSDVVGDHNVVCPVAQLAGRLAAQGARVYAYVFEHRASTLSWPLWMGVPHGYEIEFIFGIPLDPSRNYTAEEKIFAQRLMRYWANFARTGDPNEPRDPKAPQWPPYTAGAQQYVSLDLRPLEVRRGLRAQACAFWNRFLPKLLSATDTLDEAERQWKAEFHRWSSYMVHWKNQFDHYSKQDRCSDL

Row | Compound | Potency [1] | Potency [2] | Potency [3] | Potency [4] | Potency [5] | Potency [6] | outcome [7] | Potency [8] | outcome [9] | Potency [10] | Potency [11] | Potency [12] | Potency [13] | Potency [14] | Potency [15] | Potency [16] | Potency [17] | max activation [18] [%] | outcome [19] | Potency [20]
1 | CCCCCCCCCCCCN(C)C | inactive | inactive | inactive | inactive | inactive | inactive | inactive | inactive | inactive | inactive | inactive | inactive | inactive | inactive | inactive | inactive | – | – | – | –
2 | N#CC(C#N)=Cc1ccc(O)c(O)c1 | inactive | inactive | – | – | inactive | – | inactive | inactive | inactive | inactive | inactive | – | inactive | inactive | inactive | inactive | inactive | – | – | –
3 | C[C@@H]1C[C@@H]([C@H](O)CC2CC(=O)NC(=O)C2)C(=O)[C@@H](C)C1 | inactive | inactive | inactive | inactive | inactive | inactive | inactive | inactive | inactive | – | inactive | 24.2 nM (active) and 68.6 nM (active) and 188 nM (active) | inactive | – | – | – | – | – | – | –
4 | CC(C)(C)NCC(O)c1cc(Cl)c(N)c(C(F)(F)F)c1 (stereo not given) | – | inactive | inactive | inactive | inactive | inactive | inactive | inactive | inactive | – | inactive | – | inactive | – | inactive | inactive | inactive | 8.47 | inactive | inactive
5 | Cc1nnc(-c2ccccc2)c(=O)n1N | inactive | inactive | – | inactive | inactive | inactive | inactive | – | inactive | inactive | inactive | inactive | inactive | inactive | inactive | inactive | – | – | – | –
6 | NCCc1cc(O)c(O)cc1O | – | inactive | inactive | inactive | inactive | inactive | inactive | – | inactive | – | inactive | – | inactive | inactive | inactive | inactive | inactive | -4.9 | inactive | inactive
7 | NC(=S)c1c(Cl)cccc1Cl | inactive | – | inactive | inactive | inactive | – | inactive | – | – | inactive | inactive | inactive | inactive | – | inactive | inactive | – | – | – | –
8 | O=C(O)CCCOc1ccc(Cl)cc1Cl | inactive | – | – | – | inactive | – | – | – | – | – | inactive | inactive | inactive | – | – | – | – | – | – | –
9 | COc1ccc(C(=O)c2c(C)n(CCN3CCOCC3)c3ccccc23)cc1 | inactive | inactive | – | – | inactive | – | inactive | inactive | inactive | inactive | inactive | – | inactive | – | 9.44 µM (active) | inactive | – | 9.34 | inactive | 14.1 µM (active)
10 | C=CCOC(=O)C(C)(C)OC(=O)c1cc(-n2c(=O)cc(C(F)(F)F)n(C)c2=O)ccc1Cl | inactive | – | inactive | inactive | inactive | inactive | inactive | inactive | inactive | inactive | inactive | – | inactive | inactive | 4.24 µM (active) | inactive | – | – | – | –
11 | CCCCC(CC)COC(=O)c1c(Br)c(Br)c(Br)c(Br)c1C(=O)OCC(CC)CCCC (stereo not given) | inactive | – | inactive | inactive | inactive | inactive | inactive | – | inactive | inactive | inactive | inactive | inactive | inactive | 16.8 µM (active) | inactive | inactive | – | – | –
12 | COc1cc(C[C@@H](C)N)c(OC)cc1Br | inactive | inactive | – | – | inactive | inactive | inactive | inactive | inactive | – | inactive | inactive | inactive | inactive | inactive | inactive | – | – | – | –
13 | O=C(N[C@H]1CN2CCC1CC2)c1ccc2c(c1)OCCO2 | – | – | inactive | inactive | inactive | inactive | inactive | inactive | inactive | inactive | inactive | inactive | inactive | inactive | inactive | – | inactive | – | – | –
14 | Cc1ncc(C[n+]2csc(CCO)c2C)c(N)n1 | inactive | – | inactive | inactive | inactive | inactive | inactive | inactive | inactive | inactive | inactive | inactive | inactive | – | – | – | – | – | – | –
15 | Cc1nc2ccccc2c(=O)n1-c1ccccc1Cl | – | inactive | inactive | inactive | inactive | inactive | inactive | inactive | inactive | – | inactive | 26.7 µM (active) | inactive | 26.7 µM (active) | 21.2 µM (active) | inactive | – | – | – | –
16 | COC(=O)C1(O)c2ccccc2-c2ccccc21 | inactive | inactive | – | inactive | inactive | inactive | inactive | – | inactive | – | inactive | inactive | inactive | inactive | – | inactive | – | – | – | –
17 | ClCc1ccccc1Cl | inactive | – | inactive | inactive | inactive | inactive | inactive | – | – | inactive | inactive | inactive | inactive | inactive | inactive | inactive | – | – | – | –
18 | O=[N+]([O-])/C=C/c1ccccc1 | inactive | – | inactive | inactive | inactive | inactive | inactive | inactive | inactive | 24.7 µM (active) and 19.3 µM (active) | – | 6.97 µM (active) and 12.2 µM (active) | inactive | – | – | – | – | – | – | –
